Test results taken from PubChem BioAssay (NCI).
About 79,000 compounds went through this panel and 15% of them were active in at least one assay; those are over-represented in the sample as a whole. The source made the active and inactive calls. No stated cut-off is given here; in the data, active means growth inhibition above about 70%; inactive means the rest.

Experiments:
[1] = NCI Yeast Anticancer Drug Screen. Data for the rad52 strain (AID 147);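 further: 0% = growth of vehicle-treated control cultures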; conditions: S. cerevisiae rad52 mutant growth inhibition, active compounds read high
Summary of the method: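 The repair-mutant yeast strain was incubated with compounds, then growth was read and inhibition derived relative to vehicle.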

[2] = NCI Yeast Anticancer Drug Screen. Data for the rad50EPP+ strain (AID 151);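 further: 0% = growth of vehicle-treated control cultures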; conditions: S. cerevisiae rad50 mutant strain, active compounds read high
Summary of the method: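 Vehicle-normalised growth inhibition; rad50EPP+ yeast strain, altered in DNA damage repair, compound-treated.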

[3] = NCI Yeast Anticancer Drug Screen. Data for the mgt1 strain (AID 153); conditions: S. cerevisiae mgt1 mutant growth inhibition, active compounds read high
Summary of the method: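 Vehicle-normalized growth inhibition is determined in mgt1 yeast, a strain selected for a defined alteration in DNA repair or cell cycle control.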

[4] = NCI Yeast Anticancer Drug Screen. Data for the rad50 strain (AID 155);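 further: 0% = growth of vehicle-only cultures of the same strain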; conditions: S. cerevisiae rad50 strain growth inhibition, active compounds read high
Summary of the method: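 Relative growth inhibition (compound vs vehicle) was measured in yeast with a defined repair-gene alteration.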

[5] = NCI Yeast Anticancer Drug Screen. Data for the mec2-1 strain (AID 157); conditions: S. cerevisiae mec2-1 strain, active compounds read high
Summary of the method: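 Mutant yeast (mec2-1) grown with compound; growth inhibition relative to vehicle control reported.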

[6] = NCI Yeast Anticancer Drug Screen. Data for the rad14 strain (AID 159);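 further: 0% = growth of vehicle-treated control cultures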; conditions: S. cerevisiae rad14 strain growth inhibition, active compounds read high
Summary of the method: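 Screen for anticancer potential: a yeast strain altered in DNA damage repair is grown with compound, and reduced growth is quantified against vehicle controls.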

[7] = NCI Yeast Anticancer Drug Screen. Data for the sgs1 mgt1 strain (AID 161);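 further: 0% = growth of cultures given vehicle only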; conditions: S. cerevisiae sgs1 mgt1 strain, active compounds read high
Summary of the method: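 Percent growth inhibition was derived by comparing compound-exposed mutant yeast with vehicle-exposed cultures. The strain carries alterations in DNA damage repair.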

[8] = NCI Yeast Anticancer Drug Screen. Data for the CLN2oe strain (AID 163);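 further: 0% = growth of vehicle-only control cultures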; conditions: S. cerevisiae CLN2oe strain, active compounds read high
Summary of the method: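 Compounds are applied to yeast harbouring a defined cell-cycle control change; reduced growth compared with vehicle-treated controls gives the value.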

[9] = NCI Yeast Anticancer Drug Screen. Data for the cln2 rad14 strain (AID 165);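 further: 0% = growth equal to vehicle treated cultures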; conditions: S. cerevisiae cln2 rad14 strain, active compounds read high
Summary of the method: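 Readout is yeast growth inhibition versus vehicle-treated controls, using a strain with cln2 and rad14 alterations exposed to compound.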

[10] = NCI Yeast Anticancer Drug Screen. Data for the bub3 strain (AID 167); conditions: S. cerevisiae bub3 mutant strain, active compounds read high
Summary of the method: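 Screening used yeast with an engineered genetic alteration affecting cell cycle control. Compound-exposed cultures were compared with vehicle cultures, and reduced growth was taken as inhibition.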

[11] = NCI Yeast Anticancer Drug Screen. Data for the wt2 strain (AID 169);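 further: 0% = growth of vehicle-treated yeast cultures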; conditions: S. cerevisiae wt2 strain growth inhibition, active compounds read high
Summary of the method: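 Against vehicle-treated controls, the growth of yeast exposed to each compound was compared, and the inhibition was recorded.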

[12] = NCI Yeast Anticancer Drug Screen. Data for the mlh1 strain (AID 171);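 further: 0% = growth of vehicle-treated control cultures of the same strain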; conditions: S. cerevisiae mlh1 strain growth inhibition, active compounds read high
Summary of the method: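 Measured: yeast growth. Reference: vehicle-treated controls. Organism: strain with a defined alteration affecting DNA damage repair or cell cycle control, treated with compound.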

[13] = NCI Yeast Anticancer Drug Screen. Data for the sgs1 strain (AID 173);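 further: 0% = growth of vehicle-only control cultures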; conditions: S. cerevisiae sgs1 mutant, active compounds read high
Summary of the method: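 Each compound was added to cultures of the altered yeast strain. Growth was recorded, and inhibition was derived by comparison with vehicle controls.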

[14] = NCI Yeast Anticancer Drug Screen. Data for the mlh1 rad18 strain (AID 175); conditions: S. cerevisiae mlh1 rad18 strain growth inhibition, active compounds read high
Summary of the method: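 Genetically defined yeast (DNA repair-deficient) exposed to compounds; growth inhibition determined relative to vehicle.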

[15] = NCI Yeast Anticancer Drug Screen. Data for the rad18 strain (AID 177); conditions: S. cerevisiae rad18 mutant growth inhibition, active compounds read high
Summary of the method: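 Vehicle-treated cultures served as the baseline for scoring compound-induced growth inhibition in DNA-repair-mutant yeast.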

[16] = at 5.0 µM (retest, dose inferred, filed as 0.5)
[17] = at 50.0 µM (retest, dose inferred, filed as 5.0)

Measured: growth inhibition

NC(=S)NC(=S)Nc1ccccc1
inactive: [1]; at 1.2 µM -7% | [1]; at 3.7 µM -4% | [1]; at 11.0 µM -3% | [1]; at 33.0 µM 1% | [1]; at 100.0 µM 23% | [2]; at 1.2 µM -6% | [2]; at 3.7 µM -10% | [2]; at 11.0 µM -12% | [2]; at 33.0 µM -12% | [2]; at 100.0 µM -10% | [3]; at 1.2 µM -6% | [3]; at 3.7 µM -3% | [3]; at 11.0 µM 2% | [3]; at 33.0 µM 16% | [4]; at 1.2 µM 0% | [4]; at 3.7 µM -47% | [4]; [16] -1% | [4]; at 11.0 µM 18% | [4]; at 33.0 µM 5% | [4]; [17] 2% | [4]; at 50.0 µM 23.5% | [5]; at 1.2 µM -4% | [5]; at 3.7 µM -2% | [5]; [16] -2% | [5]; at 11.0 µM 2% | [5]; at 33.0 µM 8% | [5]; [17] 10% | [5]; at 50.0 µM 38.5% | [5]; at 100.0 µM 62% | [6]; at 1.2 µM -6% | [6]; at 3.7 µM -3% | [6]; at 11.0 µM 0% | [6]; at 33.0 µM 8% | [7]; [16] -3% | [7]; [17] 49% | [8]; at 1.2 µM -19% | [8]; at 3.7 µM -22% | [8]; at 11.0 µM -16% | [8]; at 33.0 µM -18% | [8]; at 100.0 µM -13% | [9]; [16] -25% | [9]; [17] 8% | [9]; at 50.0 µM 68.7% | [10]; at 1.2 µM -11% | [10]; at 3.7 µM -13% | [10]; [16] -13% | [10]; at 11.0 µM -14% | [10]; at 33.0 µM -8% | [10]; [17] 18% | [10]; at 50.0 µM 34.6% | [10]; at 100.0 µM 34% | [11]; at 1.2 µM -5% | [11]; at 3.7 µM 6% | [11]; at 11.0 µM -1% | [11]; at 33.0 µM 1% | [11]; at 100.0 µM 42% | [12]; at 1.2 µM -3% | [12]; at 3.7 µM 0% | [12]; at 11.0 µM 4% | [12]; at 33.0 µM 17% | [13]; at 1.2 µM 2% | [13]; at 3.7 µM 9% | [13]; at 11.0 µM 24% | [13]; at 33.0 µM 44% | [14]; [16] -1% | [14]; [17] 31% | [15]; at 1.2 µM -3% | [15]; at 3.7 µM -1% | [15]; at 11.0 µM 3% | [15]; at 33.0 µM 21%
active: [3]; at 100.0 µM 80% | [4]; at 100.0 µM 79% | [6]; at 100.0 µM 93% | [7]; at 50.0 µM 82.5% | [12]; at 100.0 µM 85% | [13]; at 100.0 µM 95% | [14]; at 50.0 µM 77% | [15]; at 100.0 µM 95%
